The results in this text go back to PubChem BioAssay (NCI).

“And” between values parts separate entries of the source, which are not always exact repeats. Equal values may be shown once. About 79,000 compounds went through this panel and 15% of them were active in at least one assay; those are over-represented in the sample as a whole. The source made the active and inactive calls. Rule as the data show it: active = growth inhibition above about 70%; inactive = the rest.

The first test is described as follows: NCI Yeast Anticancer Drug Screen. Data for the CLN2oe strain (AID 163).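 Also: 0% = growth of vehicle-only control cultures.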 To be noted: S. cerevisiae CLN2oe strain, at 100.0 µM, active compounds read high. The procedure, abridged: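 Compound-treated yeast; growth vs vehicle ctrl = % inhibition. Genetically altered strain (cell-cycle control).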
Take `O=C(O)C1CC(c2ccccc2)=NN1c1ccccc1` (configuration not stated): the growth inhibition was 97% (active).
Take `CCCCc1ccc(-n2c(C)c(COC(=O)NC)c(COC(=O)NC)c2C)cc1`: the growth inhibition was 94% (active).
`CCC(=O)c1cc(C(=O)C(=S)SC)cc(C(=O)C(=S)SC)c1`: the growth inhibition is 91% (active).
For `CCn1c(O)c(C=Nc2ccccc2)s/c1=N/Nc1nc(-c2ccccc2)cs1`, the growth inhibition was 17% (inactive).
Regarding `Cc1ccccc1N=C(NO)c1ccccc1`, the growth inhibition was 95% (active).
As to `Cc1nc2ccccc2nc1NNc1ccccc1`, the growth inhibition is 18% (inactive).

The next test in a line: NCI Yeast Anticancer Drug Screen. Data for the cln2 rad14 strain (AID 165).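 Also: 0% = growth equal to vehicle treated cultures.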 Conditions: S. cerevisiae cln2 rad14 strain, at 5.0 µM (retest, dose inferred, filed as 0.5), active compounds read high. The procedure, abridged: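 Growth inhibition, relative to vehicle-treated controls, is the read-out. The test organism is a yeast strain with defined genetic alterations, cln2 rad14.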
Take `O=[N+]([O-])c1cc[n+]([O-])cc1`: the growth inhibition was -61% (inactive) and -3% (inactive).
Take `CC1(C)CC(=O)C(/C=N/c2nc(-c3ccccc3)cs2)=C(O)C1`: the growth inhibition was 35% (inactive).
With `Nc1nc(N)c2nc(CNc3ccc(C(=O)NC(CCC(=O)O)C(=O)O)cc3F)cnc2n1` (configuration not stated), the growth inhibition is 14% (inactive).
In the case of `COC(=O)CC1(O)C(/C=C/c2ccccc2)C(C(=O)OC)C(=O)C(C(=O)OC)C1C(=O)OC` (configuration not stated), the growth inhibition was -18% (inactive).
The same measure, in the same setting: for `CC(C)(C)c1ccc(NS(=O)(=O)c2ccc(N)cc2)cc1` the value was 34% (inactive); for `CCN(CC)CCNc1ccc([N+](=O)[O-])c2nc3ccccc3c(N)c12`, 7% (inactive); for `CCCCN(CCCC)C(=O)/C=C/c1ccccc1`, 7% (inactive).
As to `O=c1[nH]c(-c2ccccc2)nc2c1sc1nc3ccccc3n12`, the growth inhibition is 14% (inactive).
Consider `O=[N+]([O-])c1ccc2c(c1)/C(=N/N=C1c3ccccc3Cc3ccccc31)c1cc([N+](=O)[O-])cc([N+](=O)[O-])c1-2`, for which the growth inhibition is 25% (inactive).
Take `CC(C)C(C)/C=C\C(C)C1CCC2C3=CC=C4CC(O)CCC4(C)C3CCC21C` (configuration not stated): the growth inhibition is 91% (active).
`O=C1Nc2ccc(Br)cc2C1=Nc1ccc2c(c1)OCO2`: the growth inhibition is 32% (inactive).
Take `CCCCOCn1c(=O)[nH]c(=O)c2cc(Br)ccc21`: the growth inhibition was 32% (inactive).
Consider `Cc1ccc(S/C(=C\C(=O)O)c2ccccc2)cc1`, for which the growth inhibition was -6% (inactive).
Turning to `O=[N+]([O-])/C=C/c1cc(Cl)c(/C=C/[N+](=O)[O-])cc1Cl`, the growth inhibition is 22% (inactive).
The same measure, in the same setting: for `Cc1cc(S(=O)(=O)Nc2nnc3cnc4ccccc4n23)c(S)cc1Cl` the value was 48% (inactive); for `O=C(/C=C/c1cc(Cl)cc(Cl)c1O)c1cccc(O)c1`, 29% (inactive).
`NC1CCCCC1N.Nc1c(N=Nc2ccc(-c3ccc(N=Nc4cc(S(=O)(=O)[O-])c5ccccc5c4N)cc3)cc2)cc(S(=O)(=O)[O-])c2ccccc12.[OH3+].[OH3+].[Pt+4]`: the growth inhibition was 66% (inactive).
As for `COC(=O)CCC(NC(=S)N/N=C(\C)c1ccccn1)C(=O)OC` (configuration not stated), the growth inhibition is -5% (inactive).
As to `NC(=O)C(=O)NNc1ccccc1`, the growth inhibition is 9% (inactive).
The same measure, in the same setting: for `COc1cc(C2SCC(=O)N2c2ccc(-c3ccc(-n4c(-c5ccccc5)nc5ccccc5c4=O)cc3)cc2)ccc1O` (configuration not stated) the value was -9% (inactive); for `COc1ccc(/C=C/c2sc3ccccc3[n+]2CCCCI)cc1OC`, 36% (inactive).
For the molecule `Cc1c(C(C)C)cc(OCCO)cc1C(C)C`, the growth inhibition was 40% (inactive).
For the molecule `Cc1cc(NCCCCCCCCNc2cc(C)nc3cc(N)ccc23)c2ccc(N)cc2n1`, the growth inhibition was 18% (inactive).
Consider `C=C(Cl)COC(=O)Nc1cccc(Cl)c1`, for which the growth inhibition is 19% (inactive).
Same read-out and setting: for `CC(=O)OC1CC2C(C)(C)C(=O)C=C[C@]2(C)C2CCC3(C)C(=CCC3[C@H](CO)C[C@H](O)C(=O)C(C)(C)O)[C@]12C` (some centres not stated) the value was 32% (inactive); for `COc1ccc(/C=C/C(=O)c2ccccc2)cc1OC`, 30% (inactive).
As to `COc1c(O)c(C=O)c(Br)c(C=O)c1O`, the growth inhibition is 12% (inactive).
Consider `O=[N+]([O-])c1cc(Cl)cnc1Br`, for which the growth inhibition is -56% (inactive).
On to `Cc1ccc2c(c1)C1(SC(C)C(=O)N1c1ccc(Cl)cc1)C(=O)N2` (configuration not stated), for which the growth inhibition is 4% (inactive).
For the molecule `COc1cc(CSc2ccc(O)cc2)cc(O)c1O`, the growth inhibition was 18% (inactive).
For the molecule `Cc1ccc2c3ccc4c(c3n(C)c2c1)C(=O)C=CC4=O`, the growth inhibition is 18% (inactive).
For `O=C(Nc1ccc(Cl)cc1)Nc1nnc2nc(C(C(=O)c3cccc([N+](=O)[O-])c3Cl)c3nc4nnc(NC(=O)Nc5ccc(Cl)cc5)n4[nH]c3=O)c(=O)[nH]n12`, the growth inhibition is -8% (inactive).
For the molecule `O=C(O)C1CC(c2ccccc2)=NN1c1ccccc1` (configuration not stated), the growth inhibition was -15% (inactive).
As for `CCCCc1ccc(-n2c(C)c(COC(=O)NC)c(COC(=O)NC)c2C)cc1`, the growth inhibition is 21% (inactive).
For the molecule `CCC(=O)c1cc(C(=O)C(=S)SC)cc(C(=O)C(=S)SC)c1`, the growth inhibition was -3% (inactive).
For the molecule `CCn1c(O)c(C=Nc2ccccc2)s/c1=N/Nc1nc(-c2ccccc2)cs1`, the growth inhibition was -1% (inactive).
Regarding `Cc1ccccc1N=C(NO)c1ccccc1`, the growth inhibition was -56% (inactive).
As for `Cc1nc2ccccc2nc1NNc1ccccc1`, the growth inhibition was 79% (active).

Staying with this test, now noted: S. cerevisiae cln2 rad14 strain, at 50.0 µM (retest, dose inferred, filed as 5.0), active compounds read high.
Consider `O=[N+]([O-])c1cc[n+]([O-])cc1`, for which the growth inhibition was -19% (inactive) and 19% (inactive).
The same measure, in the same setting: for `CC1(C)CC(=O)C(/C=N/c2nc(-c3ccccc3)cs2)=C(O)C1` the value was 21% (inactive).
On to `Nc1nc(N)c2nc(CNc3ccc(C(=O)NC(CCC(=O)O)C(=O)O)cc3F)cnc2n1` (configuration not stated), for which the growth inhibition was -2% (inactive).
For the molecule `COC(=O)CC1(O)C(/C=C/c2ccccc2)C(C(=O)OC)C(=O)C(C(=O)OC)C1C(=O)OC` (configuration not stated), the growth inhibition is 44% (inactive).
As to `CC(C)(C)c1ccc(NS(=O)(=O)c2ccc(N)cc2)cc1`, the growth inhibition is -111% (inactive).
`CCN(CC)CCNc1ccc([N+](=O)[O-])c2nc3ccccc3c(N)c12`: the growth inhibition is 39% (inactive).
Regarding `CCCCN(CCCC)C(=O)/C=C/c1ccccc1`, the growth inhibition is 20% (inactive).
On the same count and under the same terms, for `O=c1[nH]c(-c2ccccc2)nc2c1sc1nc3ccccc3n12` the value was 19% (inactive).
On to `O=[N+]([O-])c1ccc2c(c1)/C(=N/N=C1c3ccccc3Cc3ccccc31)c1cc([N+](=O)[O-])cc([N+](=O)[O-])c1-2`, for which the growth inhibition was 97% (active).
Turning to `CC(C)C(C)/C=C\C(C)C1CCC2C3=CC=C4CC(O)CCC4(C)C3CCC21C` (configuration not stated), the growth inhibition was 95% (active).
In the case of `O=C1Nc2ccc(Br)cc2C1=Nc1ccc2c(c1)OCO2`, the growth inhibition is 26% (inactive).
Turning to `CCCCOCn1c(=O)[nH]c(=O)c2cc(Br)ccc21`, the growth inhibition is 86% (active).
Consider `Cc1ccc(S/C(=C\C(=O)O)c2ccccc2)cc1`, for which the growth inhibition is 29% (inactive).
Consider `O=[N+]([O-])/C=C/c1cc(Cl)c(/C=C/[N+](=O)[O-])cc1Cl`, for which the growth inhibition is 60% (inactive).
On to `Cc1cc(S(=O)(=O)Nc2nnc3cnc4ccccc4n23)c(S)cc1Cl`, for which the growth inhibition was 54% (inactive).
As for `O=C(/C=C/c1cc(Cl)cc(Cl)c1O)c1cccc(O)c1`, the growth inhibition was 98% (active).
Same read-out and setting: for `NC1CCCCC1N.Nc1c(N=Nc2ccc(-c3ccc(N=Nc4cc(S(=O)(=O)[O-])c5ccccc5c4N)cc3)cc2)cc(S(=O)(=O)[O-])c2ccccc12.[OH3+].[OH3+].[Pt+4]` the value was 78% (active); for `COC(=O)CCC(NC(=S)N/N=C(\C)c1ccccn1)C(=O)OC` (configuration not stated), 82% (active); for `NC(=O)C(=O)NNc1ccccc1`, 32% (inactive).
As for `COc1cc(C2SCC(=O)N2c2ccc(-c3ccc(-n4c(-c5ccccc5)nc5ccccc5c4=O)cc3)cc2)ccc1O` (configuration not stated), the growth inhibition is 10% (inactive).
On the same count and under the same terms, for `COc1ccc(/C=C/c2sc3ccccc3[n+]2CCCCI)cc1OC` the value was 54% (inactive); for `Cc1c(C(C)C)cc(OCCO)cc1C(C)C`, 1% (inactive); for `Cc1cc(NCCCCCCCCNc2cc(C)nc3cc(N)ccc23)c2ccc(N)cc2n1`, 98% (active).
Regarding `C=C(Cl)COC(=O)Nc1cccc(Cl)c1`, the growth inhibition is 16% (inactive).
On the same count and under the same terms, for `CC(=O)OC1CC2C(C)(C)C(=O)C=C[C@]2(C)C2CCC3(C)C(=CCC3[C@H](CO)C[C@H](O)C(=O)C(C)(C)O)[C@]12C` (some centres not stated) the value was 43% (inactive).
On to `COc1ccc(/C=C/C(=O)c2ccccc2)cc1OC`, for which the growth inhibition was 34% (inactive).
On to `COc1c(O)c(C=O)c(Br)c(C=O)c1O`, for which the growth inhibition was 95% (active).
For the molecule `O=[N+]([O-])c1cc(Cl)cnc1Br`, the growth inhibition was -74% (inactive).
Still for that read-out and setting: for `Cc1ccc2c(c1)C1(SC(C)C(=O)N1c1ccc(Cl)cc1)C(=O)N2` (configuration not stated) the value was 49% (inactive).
For the molecule `COc1cc(CSc2ccc(O)cc2)cc(O)c1O`, the growth inhibition is 14% (inactive).
Take `Cc1ccc2c3ccc4c(c3n(C)c2c1)C(=O)C=CC4=O`: the growth inhibition is 50% (inactive).
For the molecule `O=C(Nc1ccc(Cl)cc1)Nc1nnc2nc(C(C(=O)c3cccc([N+](=O)[O-])c3Cl)c3nc4nnc(NC(=O)Nc5ccc(Cl)cc5)n4[nH]c3=O)c(=O)[nH]n12`, the growth inhibition is 14% (inactive).
In the case of `O=C(O)C1CC(c2ccccc2)=NN1c1ccccc1` (configuration not stated), the growth inhibition was -61% (inactive).
In the case of `CCCCc1ccc(-n2c(C)c(COC(=O)NC)c(COC(=O)NC)c2C)cc1`, the growth inhibition was -28% (inactive).
As to `CCC(=O)c1cc(C(=O)C(=S)SC)cc(C(=O)C(=S)SC)c1`, the growth inhibition is 37% (inactive).
As for `CCn1c(O)c(C=Nc2ccccc2)s/c1=N/Nc1nc(-c2ccccc2)cs1`, the growth inhibition is 15% (inactive).
With `Cc1ccccc1N=C(NO)c1ccccc1`, the growth inhibition is 20% (inactive).
As to `Cc1nc2ccccc2nc1NNc1ccccc1`, the growth inhibition was 48% (inactive).
